Results on 89 molecules are retold here after ChEMBL document CHEMBL3988442, “University of Dundee, Small-Polar-MMV Screening Library” (2021).

About 13,000 (27%) of roughly 48,000 compounds showed an effect of 50% or more. The list shows a part of the results.

The test system of the experiment is Wolbachia pipientis. The experiment can be described thus: Anti-Wolbachia Cell-Based Screen. The class given is functional. The arrangement: scale not given: in the data most compounds retested in dose-response had high values. To be noted: 5 µM.
For `O=c1c2cccnc2cnn1CC(O)c1cccc(Cl)c1` (centres undefined), the “Percent Effect” value was -24.01%. The result for `CCOCC1CN(C(=O)[C@H]2CCCO2)Cc2nnn(CC3CC3)c21` (some centres undefined) reads 0.1287%.

For the molecule `Cc1cc(C)n(-c2ccc(NCCNS(=O)(=O)c3ccccc3)nn2)n1`, the “Percent Effect” value was found to be 5.574%.

For the molecule `CC(C)N(CC(N)=O)Cc1cccc(C(F)(F)F)c1`, the “Percent Effect” value is on record as -6.914%. Regarding `CCCc1n[nH]c(C2CN(C(=O)c3cncnc3C)CCO2)n1` (centres undefined), the “Percent Effect” value amounted to 104.8%. The result for `COCC(=O)NC[C@H]1OC[C@@H](NC2CCC(F)(F)CC2)[C@@H]1O` reads -6.952%; that for `CC(C)c1nn(CC(=O)N2CCCCC2)c(=O)c2c1cnn2C(C)(C)C`, -4.82%.

With `COc1c(CNCc2cccc(Cn3ccnc3)c2)c(C)nn1C`, the “Percent Effect” value is -8.562%. As for `Cc1nocc1C(=O)N1CCCC2(CCN(c3ccsc3)C2=O)C1` (centres undefined), the figure is 2.801%; as for `CN(CC(C)(C)C)c1ccc(C(=O)NCCCc2ccccn2)cn1`, -1.973%; as for `CCc1cc(N2CCC(NCCc3ccc(C)o3)CC2)nc(C)n1`, 97.78%. As for `CCn1cc(S(=O)(=O)Nc2cccnc2-n2cccn2)nc1C`, the figure is -8.927%.

As for `CCOCCCC(=O)N1CCN(C(=O)Cc2cccc(OC)c2)CC1`, the “Percent Effect” value is given as -5.603%. As for `CC(C)c1nccn1C(C)C(=O)NCc1noc(Cc2cccs2)n1` (centres undefined), the figure is 8.731%; as for `O=C(O)C(F)(F)F.O=C([C@@H]1COC[C@H]2CN(C3CCCC3)C[C@H]21)N1CCC(F)CC1`, -0.4691%. As for `COC(=O)N1CCc2ccccc2C1C(=O)NCC(F)(F)F` (centres undefined), the figure is 5.157%; as for `CC(C)c1ncc(-c2cc(C3CCC3)nc(N)c2C#N)cn1`, 96.4%. The result for `O=C(NCc1ccccn1)NCC(c1ccco1)N1CCCCC1` (centres undefined) reads 12.69%; that for `Cc1ccc2c(c1)SCC(=O)N2CC(=O)N1CCCC1c1cc(C)no1` (centres undefined), 3.294%; that for `NC[C@H]1CC[C@H](C(NC(=O)c2ccccn2)c2ccccn2)CC1` (some centres undefined), -2.81%.

Consider `Cc1cc(CN2CCc3nn(C)c(=O)cc3C2)no1`, for which the “Percent Effect” value is -29.82%. On to `Cc1nn(-c2ccccc2)c(C)c1CC(=O)NC1CC(=O)N(C)C1` (centres undefined), for which the “Percent Effect” value is 10.3%. The result for `Cc1noc(C)c1CNC(=O)N(C1CC1)C(C)c1ccco1` (centres undefined) reads -2.539%; that for `CNC[C@H]1CC[C@H](c2cc(CN(C)C(=O)c3cnccn3)n(C)n2)CC1.Cl`, 49.34%; that for `Cl.Cl.O=C(CN1CCN(CC(O)C2CC2)CC1)NCc1ccccc1` (centres undefined), 118.5%. As for `O=C(NCCC1=CCCCC1)C1CCCN(c2ccc3nncn3n2)C1` (centres undefined), the figure is 4.301%; as for `CN(C(=O)c1cccc2[nH]ncc12)C1CCN(c2ccccn2)CC1`, -1.361%. The result for `Cc1ccc(S(=O)(=O)NCC(C)(C)N)c(F)c1.Cl` reads 102.6%; that for `NC(=O)CCNC(=O)Cc1cccc(I)c1`, -0.109%. On to `O=C(O)C(F)(F)F.O=C(O)C(F)(F)F.O=C(O)C(F)(F)F.c1cc(CN2C[C@@H]3OCCN(CCN4CCCC4)[C@@H]3C2)cs1`, for which the “Percent Effect” value worked out at -11.54%. On to `FC(F)(F)C1CN(Cc2cccc(OCc3ccccn3)c2)CCO1` (centres undefined), for which the “Percent Effect” value turned out to be 94.94%. With `CC(C)(C)C(=O)NCC(=O)NC1CC(c2cccc(Cl)c2)C1` (centres undefined), the “Percent Effect” value is given as -7.236%. The result for `CNC(=O)CN1CCC(CN(C)Cc2ccccc2N(C)C)CC1` reads 105.8%; that for `Cl.O=C(NCC(F)F)c1cnc(C2CCCN2)cn1` (centres undefined), 98.86%; that for `O=C(CN1CCSCC1c1ccccc1)N1CCOCC1` (centres undefined), -10.11%.

For `Cc1ccc2c(n1)N(CCn1cccn1)CCN(C(=O)CC1CC1)C2.O=C(O)C(F)(F)F`, the “Percent Effect” value is recorded as 5.383%. The result for `Cc1cccc(CN2C[C@@H]3[C@@H](C(=O)NCC(C)C)CCS(=O)(=O)[C@@H]3C2)c1.O=C(O)C(F)(F)F` reads 114%; that for `Cc1nc2ccccc2nc1CN1CCCC(Cn2cncn2)C1` (centres undefined), -7.654%; that for `O=C(O)C(F)(F)F.O=C([C@H]1CCCO1)N1CCOC2(CCCN(c3ncccc3F)C2)C1` (some centres undefined), 94.35%. The result for `CN(Cc1cncnc1)[C@H]1CN(C(=O)c2ccc[nH]2)[C@@H]2CCCO[C@@H]21` reads 103.1%; that for `Cc1cnn(CC2CCCN2CC(=O)Nc2nccs2)c1` (centres undefined), 91.79%. As for `O=C(CN1CCCCC1Cn1cncn1)NCc1ccccn1` (centres undefined), the figure is -8.236%; as for `N#Cc1cn(CC(=O)NC2CC2)c2ccc(Br)cc2c1=O`, -2.411%. `COCCN1CCC(N(Cc2noc(C3CC3)n2)C(C)=O)C1` (centres undefined): the “Percent Effect” value is 0.8027%. Consider `CC(C(=O)NC1CC1)n1nc(-c2cccs2)cc(N)c1=O` (centres undefined), for which the “Percent Effect” value stood at 130.1%. With `Cl.Cn1nc(C2CCN(C(=O)CN3CCCCC3)CC2)c2cccnc21`, the “Percent Effect” value is 113.3%.

As to `CN(C)C(C(=O)NCC1(Cn2cccn2)CC1)c1ccc(F)cc1` (centres undefined), the “Percent Effect” value is -7.743%. As for `O=C(CN1CCCc2sccc2C1=O)NC1CCc2nccn2C1` (centres undefined), the figure is 7.867%. As for `CC(C)(C)C(=O)NCC(=O)NCC1CCCS1` (centres undefined), the figure is -13.47%. For `Cc1noc(C)c1CN1CCC2(CC1)CC(Oc1cccnc1)CO2.O=C(O)C(F)(F)F` (centres undefined), the “Percent Effect” value is on record as 0.1924%. As to `COCCN1CCOCC2(CCCN(Cc3ccc(C)o3)C2)C1.O=C(O)C(F)(F)F.O=C(O)C(F)(F)F` (centres undefined), the “Percent Effect” value is given as 4.497%. As to `O=C1NCCN2CCN(C(=O)Nc3ccc(-c4ccccc4)cc3)CC12` (centres undefined), the “Percent Effect” value is -8.363%. The result for `CC1=C(C#N)C(=O)NC(=O)/C1=C\c1c(C)nn(-c2ccccc2)c1O` reads 95.98%; that for `O=C1NCCN1C1CCN(c2ccnc(-c3ccccc3)n2)CC1`, 10.01%; that for `Cc1cccc(C(=O)NC(C(=O)NCc2ccc(O)nc2)C(C)C)c1` (centres undefined), 103%. For `CC(C)c1nccn1CCCNC(=O)c1ccc(-c2ccncc2)nc1`, the “Percent Effect” value is on record as 3.275%. As to `c1cc(C2CCN(Cc3nc(-c4ccsc4)no3)CC2)[nH]n1`, the “Percent Effect” value is -22.06%. As to `O=C(CCNC(=O)c1sccc1-c1ccccc1)NC1CCS(=O)(=O)C1` (centres undefined), the “Percent Effect” value is 26.53%. The result for `COC(=O)C(NC(=O)COC1CCCC1)c1cc(F)ccc1F` (centres undefined) reads 0.6159%; that for `CCOC(C)c1noc(CN2CCN(CC3CCCC3)CC2)n1` (centres undefined), -4.058%. `O=C(c1cccc2c1OCO2)N1CCCC1c1noc(C2CC2)n1` (centres undefined): the “Percent Effect” value is reported as -8.169%. As for `CCOC(=O)c1sc(NC(=O)CN2C(=O)CCC2=O)c(C#N)c1C`, the figure is 132.7%. As for `Cc1ccc(CNc2nc(O)cc(C3CC(=O)N(C)C3)n2)cc1` (centres undefined), the figure is 96.21%. With `CC(=O)N1CCN([C@@H]2CC[C@@H](N(C)C(=O)C3CCCCC3)[C@H]2O)CC1`, the “Percent Effect” value is 97.43%. In the case of `c1ccc(SCCN2CCCC(Cn3ccnc3)C2)cc1` (centres undefined), the “Percent Effect” value is on record as -2.811%. As to `Cc1ccc(NC(C)C(=O)N(C)Cc2cccc(F)c2)cc1C(N)=O` (centres undefined), the “Percent Effect” value is on record as -12.41%. As for `CC(=O)c1cc(Br)cc(F)c1OCC(=O)NC(C)C`, the figure is 60.24%; as for `Fc1cccc(N2C[C@H]3CCN(c4cccnc4)C[C@H]3C2)c1.O=C(O)C(F)(F)F`, 6.711%. The result for `COc1cccc2c1OCC(C(=O)N1CCN(C3CCCC3)C(=O)C1)C2` (centres undefined) reads -9.278%; that for `COCCN1CCN(c2ncnc3nc(C)cc(C)c23)CC1`, -19.86%; that for `CNc1cc2c(nn1)CCN(C(=O)c1ccccc1-n1cccn1)C2`, 88.38%.

With `O=C([C@@H]1CCO[C@@H]2CCN(CC3CCOCC3)C[C@H]21)N1CCCC1`, the “Percent Effect” value is listed as -12.21%. The result for `CS(=O)(=O)NC[C@]12COC[C@H]1CN(C(=O)C1CCSCC1)C2` reads 57.64%; that for `O=C(CN1CCOCC1)N1CCC2(CCCN(C3CCOCC3)C2=O)C1` (centres undefined), 102.1%; that for `CC(C)CN1C(=O)CO[C@@H]2CN(C(=O)C3CCOC3)C[C@H]21` (some centres undefined), -11.41%. As for `CCS(=O)(=O)N1CC[C@]2(C[C@@H](OCC3CC3)CO2)C1`, the figure is -6.112%. The result for `CN(C)C(=O)N1CCC2(CCC(C(=O)N3CCCC3)O2)CC1` (centres undefined) reads -25.65%; that for `O=C(NCC1CCCCC1)N1C[C@H]2C[C@H](C(=O)N3CCCC3)[C@@H](C1)O2`, -1.453%; that for `COc1cccc(CN(C)Cc2ccccc2C#N)c1OC`, -9.098%.

As for `COC(C)c1noc(CN2CCCNCC2)n1` (centres undefined), the “Percent Effect” value amounted to -0.5202%. As for `CCn1nnc2c1C(COC)CN(C(=O)COc1ccccc1)C2` (centres undefined), the figure is -1.685%; as for `CN1CCN(C(=O)C2CCCN2c2ncnc3ccsc23)CC1` (centres undefined), -5.799%. On to `CC(C)N1[C@@H](C(=O)NCCN(C)C)C[C@H]2CN(c3ncccn3)C[C@H]21.O=C(O)C(F)(F)F.O=C(O)C(F)(F)F.O=C(O)C(F)(F)F`, for which the “Percent Effect” value is given as -8.926%.

For `CCN(CC)CC[C@H]1CN(C(=O)NC2CCCCC2)CC[C@H]1CC(=O)O`, the “Percent Effect” value was -0.6664%. In the case of `O=C(NCCc1coc(-c2ccc(F)cc2)n1)NC1CCC(O)CC1` (centres undefined), the “Percent Effect” value was 2.186%. The result for `O=C(Nc1cccn(CC(F)(F)F)c1=O)c1ccc(F)cc1` reads 7.272%; that for `CCc1ocnc1C(=O)N1CCC(C2CCN(c3ncccn3)CC2)C1` (centres undefined), -3.497%. As to `O=C(Cc1cccs1)NC1CCN(c2cccc(F)c2)CC1`, the “Percent Effect” value is -15.75%. In the case of `COc1cccc(OC2CN(C(=O)CCn3cnc4ccccc43)C2)c1`, the “Percent Effect” value is on record as -24.05%.
